Data published in article PMC3315485, “Probing the Informational and Regulatory Plasticity of a Transcription Factor DNA–Binding Domain”.
Substitutions are numbered along the chain they refer to.

Tests used:
Experiment in all cases: MITOMI; MITOMI, 295 K (22 C); buffer, salt and pH not stated in the material; high values mean tight binding
Conditions in all cases: protein: ivt; label: fluorescent; dsDNA, one strand shown
[1] = molecular target: T1, MarA wild type (WQR) (Escherichia coli, UniProt P0ACH5 1-127)
T1 sequence: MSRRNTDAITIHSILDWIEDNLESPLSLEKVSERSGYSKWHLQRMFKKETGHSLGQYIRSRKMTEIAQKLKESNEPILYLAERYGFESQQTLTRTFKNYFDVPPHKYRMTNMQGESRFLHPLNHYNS
Summary of the method: (§1)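 Association constants were determined by MITOMI and are expressed for each site relative to the site with the highest affinity for the same protein variant. The MarA protein variants were made with the RTS E. coli HY kit by in vitro transcription and translation and labelled through addition of tRNA-lys-bodipy-fl. Testing covered 64 synthesized mar binding site variants, with fluorescence read on Genepix at 295K.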

[2] = molecular target: T2, MarA RQR (Escherichia coli, UniProt P0ACH5 1-127, W40R)
T2 sequence: T1 sequence with W40R
Summary of the method: as §1

[3] = molecular target: T3, MarA RTR (Escherichia coli, UniProt P0ACH5 1-127, W40R;Q43T)
T3 sequence: T1 sequence with W40R, Q43T
Summary of the method: as §1

[4] = molecular target: T4, MarA SAR (Escherichia coli, UniProt P0ACH5 1-127, W40S;Q43A)
T4 sequence: T1 sequence with W40S, Q43A
Summary of the method: as §1

[5] = molecular target: T5, MarA TRR (Escherichia coli, UniProt P0ACH5 1-127, W40T;Q43R)
T5 sequence: T1 sequence with W40T, Q43R
Summary of the method: as §1

| Sequence | binding signal [1] | binding signal [2] | binding signal [3] | binding signal [4] | binding signal [5] |
| --- | --- | --- | --- | --- | --- |
| ATGTCACGTTTTGCTAAAT | 0.38 Ka relative to the best site of the variant | 0.819 Ka relative to the best site of the variant | 0.306 Ka relative to the best site of the variant | 0.302 Ka relative to the best site of the variant | 0.461 Ka relative to the best site of the variant |
| ATGTTGCGTTTTGCTAAAT | 0.405 Ka relative to the best site of the variant | 0.193 Ka relative to the best site of the variant | 0.518 Ka relative to the best site of the variant | 0.191 Ka relative to the best site of the variant | 0.665 Ka relative to the best site of the variant |
| ATGGAACGTTTTGCTAAAT | 0.299 Ka relative to the best site of the variant | 0.208 Ka relative to the best site of the variant | 0.23 Ka relative to the best site of the variant | 0.646 Ka relative to the best site of the variant | 0.432 Ka relative to the best site of the variant |
| ATGGCGCGTTTTGCTAAAT | 0.334 Ka relative to the best site of the variant | 0.577 Ka relative to the best site of the variant | 0.685 Ka relative to the best site of the variant | 0.973 Ka relative to the best site of the variant | 0.415 Ka relative to the best site of the variant |
| ATGTGACGTTTTGCTAAAT | 0.253 Ka relative to the best site of the variant | 0.11 Ka relative to the best site of the variant | 0.173 Ka relative to the best site of the variant | 0.165 Ka relative to the best site of the variant | 0.413 Ka relative to the best site of the variant |
| ATGTAGCGTTTTGCTAAAT | 0.284 Ka relative to the best site of the variant | 0.0898 Ka relative to the best site of the variant | 0.685 Ka relative to the best site of the variant | 0.152 Ka relative to the best site of the variant | 0.356 Ka relative to the best site of the variant |
| ATGTTACGTTTTGCTAAAT | 0.288 Ka relative to the best site of the variant | 0.135 Ka relative to the best site of the variant | 0.177 Ka relative to the best site of the variant | 0.202 Ka relative to the best site of the variant | 0.518 Ka relative to the best site of the variant |
| ATGTACCGTTTTGCTAAAT | 0.215 Ka relative to the best site of the variant | 0.142 Ka relative to the best site of the variant | 0.989 Ka relative to the best site of the variant | 0.25 Ka relative to the best site of the variant | 0.417 Ka relative to the best site of the variant |
| ATGCGTCGTTTTGCTAAAT | 0.26 Ka relative to the best site of the variant | 0.144 Ka relative to the best site of the variant | 0.153 Ka relative to the best site of the variant | 0.552 Ka relative to the best site of the variant | 0.435 Ka relative to the best site of the variant |
| ATGATGCGTTTTGCTAAAT | 0.319 Ka relative to the best site of the variant | 0.106 Ka relative to the best site of the variant | 0.243 Ka relative to the best site of the variant | 0.854 Ka relative to the best site of the variant | 0.404 Ka relative to the best site of the variant |
| ATGTTCCGTTTTGCTAAAT | 0.197 Ka relative to the best site of the variant |  |  |  |  |
| ATGGTCCGTTTTGCTAAAT | 0.209 Ka relative to the best site of the variant | 0.18 Ka relative to the best site of the variant | 0.146 Ka relative to the best site of the variant | 0.98 Ka relative to the best site of the variant | 0.442 Ka relative to the best site of the variant |
| ATGACACGTTTTGCTAAAT | 0.709 Ka relative to the best site of the variant | 0.337 Ka relative to the best site of the variant | 0.249 Ka relative to the best site of the variant | 0.637 Ka relative to the best site of the variant | 0.369 Ka relative to the best site of the variant |
| ATGAAGCGTTTTGCTAAAT | 0.256 Ka relative to the best site of the variant | 0.0942 Ka relative to the best site of the variant | 0.204 Ka relative to the best site of the variant | 0.677 Ka relative to the best site of the variant | 0.338 Ka relative to the best site of the variant |
| ATGCAACGTTTTGCTAAAT | 0.365 Ka relative to the best site of the variant | 0.142 Ka relative to the best site of the variant | 0.188 Ka relative to the best site of the variant | 0.461 Ka relative to the best site of the variant | 0.501 Ka relative to the best site of the variant |
| ATGAATCGTTTTGCTAAAT | 0.215 Ka relative to the best site of the variant | 0.091 Ka relative to the best site of the variant | 0.214 Ka relative to the best site of the variant | 0.481 Ka relative to the best site of the variant | 0.309 Ka relative to the best site of the variant |
| ATGCTTCGTTTTGCTAAAT | 0.341 Ka relative to the best site of the variant | 0.157 Ka relative to the best site of the variant | 0.723 Ka relative to the best site of the variant | 0.508 Ka relative to the best site of the variant | 0.576 Ka relative to the best site of the variant |
| ATGGTTCGTTTTGCTAAAT | 0.203 Ka relative to the best site of the variant | 0.13 Ka relative to the best site of the variant | 0.189 Ka relative to the best site of the variant | 0.805 Ka relative to the best site of the variant | 0.368 Ka relative to the best site of the variant |
| ATGGGGCGTTTTGCTAAAT | 0.307 Ka relative to the best site of the variant | 0.11 Ka relative to the best site of the variant | 0.167 Ka relative to the best site of the variant | 0.429 Ka relative to the best site of the variant | 0.451 Ka relative to the best site of the variant |
| ATGCTACGTTTTGCTAAAT | 0.363 Ka relative to the best site of the variant | 0.117 Ka relative to the best site of the variant | 0.285 Ka relative to the best site of the variant | 0.491 Ka relative to the best site of the variant | 0.571 Ka relative to the best site of the variant |
| ATGCGCCGTTTTGCTAAAT | 0.223 Ka relative to the best site of the variant | 0.154 Ka relative to the best site of the variant | 0.178 Ka relative to the best site of the variant | 0.602 Ka relative to the best site of the variant | 0.457 Ka relative to the best site of the variant |
| ATGCAGCGTTTTGCTAAAT | 0.293 Ka relative to the best site of the variant | 0.105 Ka relative to the best site of the variant | 0.149 Ka relative to the best site of the variant | 0.357 Ka relative to the best site of the variant | 0.477 Ka relative to the best site of the variant |
